Compound activity from PubChem BioAssay.
ClpP mod = qHTS Assay for Activators of ClpP. 340,000 compounds, 1.9% hits. AID 651965, 2013. Potency, µM (top dose mostly 57.5 µM), for inactives: top-dose activity change, negative = active. ATP-dependent Clp protease proteolytic subunit (Bacillus subtilis (strain 168)), P80244. purified B. subtilis ClpP, FRET peptide cleavage, 20 min; active = well fitted falling curve with a large enough effect; inconclusive = small, poorly fitted or top-dose-only effect; inactive = no such curve, though single readings can be large or run the other way; note: the source files actives as falling curves though it sought activators and does not explain the sign; nearly all actives have a fitted effect of over 65% in size
Target sequence (P80244 whole entry, looked up): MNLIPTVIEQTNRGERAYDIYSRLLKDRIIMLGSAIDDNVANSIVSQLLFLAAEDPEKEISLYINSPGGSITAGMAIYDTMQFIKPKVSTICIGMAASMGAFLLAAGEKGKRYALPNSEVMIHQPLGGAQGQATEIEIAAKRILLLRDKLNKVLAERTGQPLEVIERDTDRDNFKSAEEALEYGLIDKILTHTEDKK
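Purified B. subtilis ClpP, 10 microg/mL final in Tris/HCl pH8 with KCl, BSA, glycerol and Tween-20, cleaved an Abz/nitrotyrosine-quenched decapeptide. Fluorescence (ex 320, em 430) was read at 0 and 20 min at room temperature. Delta was normalized to 5.8 microM ADEP and DMSO/no-enzyme controls.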
TDP1 inh = qHTS Assay for Inhibitors of Tyrosyl-DNA Phosphodiesterase (TDP1); Tyrosyl-DNA phosphodiesterase 1 (Homo sapiens), Q9NUW8; recombinant TDP1, AlphaScreen DNA substrate cleavage; Potency, µM (titrated, usually from 130 µM), without a hit: at the highest dose activity change, negative = inhibition, usual class: inhibitors; 350,000 compounds, 0.28% hits; note: % is set by controls: 0 for no effect and ±100 for the full control effect; nearly all actives have a fitted effect of over 40% in size
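Signal: AlphaScreen proximity between streptavidin donor and anti-FITC acceptor beads on intact substrate. Reaction: Tdp1 1 nM, substrate 15 nM final, 5 min RT after 15 min compound preincubation.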
TDP1 cell CPT = qHTS for Inhibitors of human tyrosyl-DNA phosphodiesterase 1 (TDP1): qHTS in cells in presence of CPT. Potency, µM (titrated, usually from 46.2 µM), inactives show at the highest dose activity change, negative = growth inhibition, actives largely listed as inhibitors. 420,000 compounds, 12% hits. chicken DT40 Tdp1-/-;hTDP1 cells + 20 nM CPT, ATP luminescence, 48 h. AID 686979, 2013; note: % is set by controls: 0 for no effect and ±100 for the full control effect; nearly all actives have a fitted effect of over 55% in size
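Cell growth measured by CellTiter-Glo luminescence after a minimum 48 h, 37 C compound exposure with 20 nM CPT in Tdp1-knockout DT40 cells stably expressing hTDP1, seeded 400/well; qHTS titration format.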
TDP1 cell noCPT = qHTS for Inhibitors of human tyrosyl-DNA phosphodiesterase 1 (TDP1): qHTS in cells in absence of CPT; 420,000 compounds, 15% hits; Potency, µM (doses to about 46.2 µM), for the others: at the top dose activity change, negative = growth inhibition, hits mostly inhibitors; DT40 Tdp1-/- hTDP1 cells, no CPT, ATP luminescence, 48 h; AID 686978, 2013; note: % is set by controls: 0 for no effect and ±100 for the full control effect; nearly all actives have a fitted effect of over 55% in size
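Cells were dispensed at 400 per well, compounds added by pin tool, plates incubated ≥48 hr at 37 °C, then CellTiter-Glo added for 30 min at room temperature before luminescence reading. Line: DT40 Tdp1-/- complemented with hTDP1; camptothecin omitted.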
* marks the source's active call; other numbers are inactive results; ! = not confirmed by another sample; [ ] = remark or other dose. Compounds with a hit are over-represented: about 17% of the library has one in this group of screens. Unless noted, calls come from the whole dose curve; as a rule, active = well fitted curve in the direction sought with a large enough effect; inconclusive = small, poorly fitted or top-dose-only effect, or another doubt; inactive = no such curve, though single readings can be large; an effect the other way counts as inactive or inconclusive. Potency is the fitted concentration of half-maximal effect.

Screening O=C(c1ccco1)N(CCC(c1ccccc1)c1ccco1)Cc1ccccc1 (stereo unspecified) returned TDP1 inh 0.6%, TDP1 cell CPT inconclusive and TDP1 cell noCPT inconclusive.
For Cc1ccc(C(=O)N/N=C(\CC(C)C)c2ccccc2)cc1 the results were ClpP mod -1.0%, TDP1 inh inconclusive, TDP1 cell CPT inconclusive and TDP1 cell noCPT 20.6µM*.
O=[N+]([O-])c1ccc2c(c1)Cc1cc(F)ccc1-2 was read as TDP1 cell CPT -4.9% and TDP1 cell noCPT inconclusive.
For O=C1Nc2ccc(I)cc2C1=Cc1cc(Br)c(O)c(Br)c1 the results were ClpP mod -0.3%, TDP1 cell CPT 10µM* and TDP1 cell noCPT 11.2µM*.
For CCC1(C2CCN(C(=O)c3cc4ccccc4o3)CC2)NC(=O)N(CCc2scnc2C)C1=O (stereo unspecified) the results were TDP1 cell CPT 12.8%[9.04 µM] and TDP1 cell noCPT inconclusive.
Screening N#Cc1c(NC(=S)NC(=O)C2CCCC2)sc2c1CCCCC2 returned ClpP mod 1.7%, TDP1 inh -2.7%, TDP1 cell CPT inconclusive and TDP1 cell noCPT inconclusive.
For CC(C)CNC(=O)c1cc(-c2ccco2)on1 the results were ClpP mod -9.5%, TDP1 inh 0.0%, TDP1 cell CPT 15.8µM* and TDP1 cell noCPT 17.8µM*.
For CCN(CC)c1ccc(C(=O)N2CCc3c([nH]c4ccccc34)C2c2ccc(F)cc2)cc1 (stereo unspecified) the results were ClpP mod -14.4%, TDP1 inh 5.4%, TDP1 cell CPT 2.91µM* and TDP1 cell noCPT inconclusive.
`COc1ccc(C(=O)N/C(=C\c2cccc([N+](=O)[O-])c2)C(=O)Nc2cccc(C(=O)O)c2)cc1` gave TDP1 inh 0.0%, TDP1 cell CPT 13.2% and TDP1 cell noCPT -1.4%.
CN1CCc2c(sc3c2c(=O)n(-c2ccc(Cl)cc2)c2nncn32)C1 was read as ClpP mod inconclusive, TDP1 inh -2.0%, TDP1 cell CPT inconclusive and TDP1 cell noCPT inconclusive.
CN(Cc1ccccc1)C(=O)CC(=O)N(C)Cc1ccccc1 was read as TDP1 inh -2.5%, TDP1 cell CPT -1.8% and TDP1 cell noCPT -24.9%.
For COc1ccc(CCCNC(=O)C2(C)Cc3c(-c4ccc5c(c4)OCO5)ccnc3O2)cc1 (stereo unspecified) the results were ClpP mod 4.8%, TDP1 cell CPT 5.17µM* and TDP1 cell noCPT 5.8µM*.
COc1ccc(-c2cn3c(n2)sc2cc(C(=O)NCc4cccc(F)c4)ccc23)cc1 was read as ClpP mod inconclusive, TDP1 inh 1.3%, TDP1 cell CPT inconclusive and TDP1 cell noCPT inconclusive.
Screening COc1cc(-c2coc3c(C(=O)NCc4ccncc4)cccc23)ccc1O returned ClpP mod -2.6%, TDP1 cell CPT -98.8% and TDP1 cell noCPT -90.6%.
`COC(=O)C1=C[C@@H](C(=O)OC)C2C3=C(C(=O)[C@]2(C)NC(=O)c2ccccc2)[C@H](C)n2c(=O)n(C)c(=O)n2[C@@H]3C1` (stereo partly specified) gave TDP1 inh 7.9%.
For CCOc1ccc(C(=O)CCC(=O)NCC(=O)Nc2c(C)cccc2C)cc1 the results were ClpP mod -1.2%, TDP1 inh -3.1%[56.1 µM], TDP1 cell CPT -0.6% and TDP1 cell noCPT 5.6%.
Screening COc1ccc(C(=O)Oc2ccc3ccc(=O)oc3c2)cc1 returned TDP1 cell CPT -3.0% and TDP1 cell noCPT -11.9%.
For COc1cc(C(=O)NCCc2sc(-c3cccc(F)c3)nc2C)cc(OC)c1OC the results were ClpP mod inconclusive, TDP1 inh 4.1%, TDP1 cell CPT 9.2µM* and TDP1 cell noCPT 11.6µM*.
Screening CC(C)=CCc1c(-c2ccc(O)cc2O)oc2c3c(cc(O)c2c1=O)OC(C)(C)C=C3 returned ClpP mod -3.7%, TDP1 cell CPT 20.6µM* and TDP1 cell noCPT inconclusive.
COc1cc(-c2cc(C(=O)Nc3ccc(S(N)(=O)=O)cc3)c3ccccc3n2)cc(OC)c1OC was read as TDP1 cell CPT 4.11µM* and TDP1 cell noCPT 3.66µM*.
`CCOc1cc(NC(=S)NCC2CCCO2)c(OCC)cc1NC(=O)c1ccccc1C` (stereo unspecified) gave ClpP mod 1.3%, TDP1 inh 5.9%, TDP1 cell CPT 29.1µM* and TDP1 cell noCPT inconclusive.
`COc1ccc(OCCOc2ccc(C)nc2[N+](=O)[O-])cc1` gave ClpP mod 0.2%, TDP1 inh 4.5%, TDP1 cell CPT -0.4% and TDP1 cell noCPT 1.5%.
COc1ccc(CCNC(=S)N2CCC(C(=O)c3ccc(F)cc3)CC2)cc1OC was read as ClpP mod 2.7%, TDP1 inh 7.7%, TDP1 cell CPT inconclusive and TDP1 cell noCPT inconclusive.
`NNC(=O)CN1C(c2ccccc2Br)=Nc2ccc(Br)cc2C1c1ccccc1` (stereo unspecified) gave ClpP mod 46.8%, TDP1 inh 5.3%, TDP1 cell CPT inconclusive and TDP1 cell noCPT 16.4µM*.
Screening CCOc1cc(C2C(C(=O)OC)=C(C)NC3=C2C(=O)c2ccccc23)ccc1OC (stereo unspecified) returned ClpP mod -0.1%, TDP1 inh 16.3%, TDP1 cell CPT inconclusive and TDP1 cell noCPT 20.6µM*.
Screening COc1ccccc1C(=O)Nc1nc(-c2ccc(S(=O)(=O)N3CCOCC3)cc2)cs1 returned ClpP mod -25.4%, TDP1 inh 3.9%, TDP1 cell CPT 2.59µM* and TDP1 cell noCPT 2.31µM*.
Screening CCC(=O)N1CCC1(C)C(=O)Nc1ccc2c(c1)OCO2 (stereo unspecified) returned ClpP mod -2.6%, TDP1 cell CPT 2.4% and TDP1 cell noCPT -2.6%.
Screening COc1cc(NC(C)CCCN)c2ncccc2c1 (stereo unspecified) returned ClpP mod 0.3%, TDP1 inh 8.6%, TDP1 cell CPT inconclusive and TDP1 cell noCPT 7.18µM*!.
Screening CC(=O)Nc1cc(-c2cccc(N)c2)cn2c(-c3ccc(C(C)=O)cc3)cnc12 returned ClpP mod -3.7%, TDP1 cell CPT inconclusive and TDP1 cell noCPT 10.3µM*.
`Cc1cccc(NC(=O)CSc2nc3ccc(NC(=O)COc4ccc(Cl)cc4)cc3s2)c1` gave ClpP mod -5.9%, TDP1 inh -0.5%, TDP1 cell CPT 7.31µM* and TDP1 cell noCPT 6.51µM*.
For Cc1cc(C(=O)N2CC(C)CC(C)C2)n(-c2ccccc2)n1 (stereo unspecified) the results were ClpP mod 0.6%, TDP1 inh 2.2%, TDP1 cell CPT 10.3µM* and TDP1 cell noCPT 8.2µM*.
COc1ccc([C@@H]2CC(=O)c3c(O)cc(O[C@@H]4O[C@H](CO)[C@@H](O)[C@H](O)[C@H]4O[C@@H]4O[C@@H](C)[C@H](O)[C@@H](O)[C@H]4O)cc3O2)cc1 was read as TDP1 inh 9.5%.
O=C1NC2c3c(I)sc(I)c3C(=O)C2O1 (stereo unspecified) was read as ClpP mod -2.0%, TDP1 cell CPT 6.51µM* and TDP1 cell noCPT 7.31µM*.
`O=C(COc1ccc2ccccc2c1)Nc1ccncc1` gave TDP1 inh 1.2%, TDP1 cell CPT inconclusive and TDP1 cell noCPT 16.4µM*.
